# Screens (PubChem BioAssay)
# A selection: hits, their analogues and other compounds. The true share with any hit is near 6.5%.
# HCMV inh: inhibitors of human cytomegalovirus | HFF cells, HCMV-luciferase reporter, 72 h; hits give low values | activity change, negative = inhibition, % at 57.5 µM | AID 1259415 | 410,000 compounds, 4.5% hits; in the data active = activity change below about -60%; inconclusive = no clear call, values can overlap the other calls; inactive = above about -39%
#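 After 16 h attachment at 37C, HFF cells received test compound and HCMV-luciferase (1 PFU/cell); reporter luminescence read 72 h later, data normalized against buffer-only and known inhibitor Salinomycin.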
# Lassa entry inh: Lassa virus entry inhibition | Lassa virus pseudotype entry inhibition, cell reporter | Potency, µM (titrated, usually from 37.9 µM), without a hit: at the top dose activity change, negative = inhibition, actives largely listed as inhibitors | 300,000 compounds, 1.2% hits; calls by dose curve; tested in HEK293 cells; also: potency is read from the fitted curve at half-maximal effect; nearly all actives have a fitted effect of over 50% in size
# MARV entry inh: blocks Marburg virus binding to or entry into cells | Marburg virus pseudotyped entry inhibition, cell reporter | Potency, µM (highest dose often 37.8 µM), for the others: at the highest dose activity change, negative = inhibition, usual class: inhibitors | 300,000 compounds, 1.8% hits | AID 540276; calls by dose curve; tested in HEK293 cells; also: potency is read from the fitted curve at half-maximal effect
# VACV Venus inh: vaccinia inhibition (Venus reporter). 330,000 compounds, 0.46% hits. Potency, µM (series often up to 36.5 µM), for the others: top-dose activity change, negative = inhibition, usual class: inhibitors. AID 720580. Vaccinia virus Venus reporter expression, fluorescence; calls by dose curve; tested in A549 cells; also: potency is read from the fitted curve at half-maximal effect; nearly all actives have a fitted effect of over 30% in size
# FMDV antiviral: blocks foot and mouth disease virus | FMDV antiviral cell-based qHTS | Potency, µM (series often up to 57.9 µM), for the others: at the highest dose activity change, negative = inhibition, hits mostly inhibitors | 410,000 compounds, 1.2% hits | AID 1159524; calls by dose curve; tested in HEK293T cells; also: read-out not given here; potency is read from the fitted curve at half-maximal effect; nearly all actives have a fitted effect of over 45% in size
# Vaccinia mCherry: inhibitors of vaccinia virus infection (mCherry reporter signal) | Vaccinia virus mCherry reporter infection, fluorescence | 310,000 compounds, 0.63% hits | Potency, µM (highest dose often 36.5 µM), inactives show at the top dose activity change, negative = inhibition, usual class: inhibitors; calls by dose curve; tested in A549 cells; also: potency is read from the fitted curve at half-maximal effect; nearly all actives have a fitted effect of over 35% in size
# An asterisk follows results filed as active; i = inactive; ? = inconclusive; . = no result given; ! = not active in a repeat; [ ] = dose if it differs, or a comment. % is scaled to controls: 0 for no effect and ±100 for the full control effect.
SMILES,HCMV inh,Lassa entry inh,MARV entry inh,VACV Venus inh,FMDV antiviral,Vaccinia mCherry
Cc1cc(N=O)no1,4,.,.,.,.,.
S=c1[nH]c(-c2ccc(Cl)cc2)cs1,-62*,.,0%[46.1 µM],-2%,9%,-15%
CC1CCCN(CCCNC(=O)c2cc3c(Cl)nc4ccccc4c3s2)C1 (stereo not given),-91*!,?,2.8µM*,?,-24%,-4%[7.34 µM]
COc1ccccc1N=c1scc(-c2ccc3c(c2)NC(=O)CO3)n1CC1CCCO1 (stereo not given),?,?,?,-29%,35µM*,.
O=C1OC(c2cccc(Cl)c2)N=C2C1C=NN2c1ccccc1 (stereo not given),.,.,2%,.,.,.
COc1ccc2[nH]c3c(N4CCC(O)(c5cccc(C(F)(F)F)c5)CC4)ncnc3c2c1,?,?,?,?,28µM*,i
COc1cc2c(cc1OC)C1[C@H]3C(=CC[C@H]1OC2O)CCN3C (stereo not given in full),-103*,.,.,-10%,-4%,i
C[C@H](N)Cc1c[nH]c2ccc(OCc3cccs3)cc12,.,.,21µM*,.,-8%,.
O=C(CC(=O)c1ccccc1)Nc1ccc2c(c1)OCCO2,20,8.9µM*,?,-1%,5%,.
Cc1ccc2c(c1)c(=O)c(C(=O)c1ccncc1)cn2CC(=O)Nc1ccc(C(C)C)cc1,3,5%[46.1 µM],.,-1%[7.34 µM],-22%,-2%[7.34 µM]
COc1ccc(-c2nc3ccccc3[nH]2)cc1,124,?,7.3µM*,-18%,.,i
CC(=O)Nc1ccc(Nc2cc(C)nc3c(-c4ccccc4)cnn23)cc1,-92*,?,?,?,?,?
CC(=O)C12CCCCC1CC1[C@@H]3CC(C)C4=CC(=O)CC[C@]4(C)C3CC[C@@]12C (stereo not given in full),-80*,28%[46.1 µM],14%[46.1 µM],-12%,?,-6%
CCN1C(=O)c2ccccc2S(=O)c2ccc(C(=O)N3CCN(c4cc(Cl)ccc4C)CC3)cc21 (stereo not given),?,?,?,-12%,?,-14%
Cc1cc(/C=N/NC(N)=S)c(C)n1-c1cccc(Cl)c1,-65*,?,?,-15%,-10%,-22%
COC(=O)c1scc(-c2ccc(C)cc2)c1S(=O)(=O)Nc1c(C)cc(C)cc1C,19,-3%[46.1 µM],.,4%,20%,-4%
O=C(N/N=C/c1ccc2c(c1)OCO2)c1ccc2ccccc2n1,-28,-6%,?,16%,0%,i
COc1cccc([C@@H]2Oc3ccc(Br)cc3C(=O)[C@@H]2OC(=O)N[C@H]2CCCc3ccccc32)c1,.,.,-11%[14.2 µM],.,.,.
FC(F)(F)c1cccc(/C=N/NC(=S)NC2CCCCC2)c1,-95*,?,?,-13%,6%,-20%
COc1ccc(-c2noc(N3CCC(C(=O)Nc4ccccc4Cl)CC3)n2)cc1,-9,.,.,-29%,?,i
Cc1cccc(COC[C@H](Cc2ccccc2)N2CCN(C(=O)c3ccc(Cl)c(Cl)c3)CCC2=O)c1,-9,.,.,-11%,0%,-16%
CCOc1ccc(NCc2cccn2-c2nnc(N3CCC(C(=O)NCC(C)c4ccccc4)CC3)s2)cc1 (stereo not given),-80*,.,?,?,?,?
COc1ccc(OC)c(NC(=O)C(C)n2c(=O)c(-c3ccccc3NC(C)=O)nc3ccccc32)c1 (stereo not given),-2,-11%[46.1 µM],-10%[46.1 µM],-11%,-10%,-14%
CCOC(=O)c1noc2ncn(CC(=O)Nc3ccc(C)c(F)c3)c(=O)c12,-9,1%[46.1 µM],.,6%,-5%,2%
CC1(C)CC2CC(C)(CN2c2ncnc3ccccc23)C1 (stereo not given),-63*,-30%,?,?,.,-17%
SMILES,HCMV inh,Lassa entry inh,MARV entry inh,VACV Venus inh,FMDV antiviral,Vaccinia mCherry
COc1ccc(NC(=O)C2CCCNC2)cc1OCC(C)C (stereo not given),10,?,-27%,-4%,0%,-12%
CC(C)Oc1ccccc1C1CC(=O)Nc2cc3c(cc21)OCO3 (stereo not given),-101*,?,6.5µM*,.,?,.
Cc1ccc(CCNC(=O)c2cn(C)c3ccc(S(=O)(=O)N4CCC(C)CC4)cc3c2=O)cc1,7,2%[46.1 µM],1%[46.1 µM],-10%,8%,-16%
COc1ccc(N2CCN(S(=O)(=O)c3ccc4c(c3)CC(C)N4C(C)=O)CC2)cc1 (stereo not given),-72*,-21%[46.1 µM],.,-15%[7.34 µM],?,-7%[7.34 µM]
COc1ccccc1-c1cc2c(Nc3cc(OC)c(OC)c(OC)c3)nccc2n1C,-39,.,.,.,.,.
Cc1cccc2sc(N(CCCN(C)C)C(=O)CCc3ccccc3)nc12,-72*,?,?,?,-12%,?
Cc1ccc2nc(/N=C(\N)NC(=O)NC3CCCCC3)nc(C)c2c1,-65*,?,5.6µM*,?,?,?
CCOc1cccc(CNCCO)c1OCc1ccc(Cl)cc1Cl,?,-25%,?,?,?,?
N#CC1=C(N)OC2=C(C(=O)CC(c3ccccc3)C2)C1c1ccc2c(c1)OCO2 (stereo not given),?,13µM*,-4%,-9%,?,-30%
COC(=O)[C@]1(C)CC[C@@]2(C)CC[C@@]3(C)C4=CC=C5C(=CC(=O)C(O)=C5C)[C@@]4(C)CC[C@@]3(C)C2C1 (stereo not given in full),.,.,.,-27%,10µM*,-17%
NC(=NCc1ccc(Cl)cc1Cl)NC(=O)c1nc(Cl)c(N)nc1N,.,.,.,-12%[60.7 µM],-20%,-19%[60.7 µM]
Cc1oc(=O)c(NC(=O)c2cccc(Cl)c2)cc1C(=O)c1ccccc1,-84*,-17%,?,.,-21%,.
CC[C@@]1(C(=O)OC)N[C@H](CN(C)C(=O)Nc2ccccc2)[C@@H]2C(=O)N(C)C(=O)[C@@H]21,-2,.,.,-18%,4.5µM*,-4%
FC(F)(F)c1cccc(Nc2c3c(nc4ccc(Cl)cc24)CCC3)c1,-76*,?,?,-17%[7.34 µM],-8%,-21%[7.34 µM]
CN(C)c1cc(N/N=C/c2ccc(Cl)cc2)nc(N(C)C)n1,?,12µM*,?,.,-13%,.
CC1(C)CC(=O)c2cc(-c3nc(-c4ccc(F)cc4)cs3)c(=O)[nH]c2C1,-5,-8%[46.1 µM],-22%[46.1 µM],-3%,-18%,7%
COc1ccccc1NC(=O)Nc1nc(CC(=O)NCc2c(F)cccc2F)cs1,-1,?,?,-19%,-9%,-5%
Cc1[nH]c2ccc(F)cc2c(=O)c1SC(F)(F)[C@@H](F)C(F)(F)F,.,.,-14%,.,.,.
CCOC(=O)c1ccc(NC(=O)c2nccnc2C(=O)O)cc1,-75*,.,.,-10%,-5%,i
Cc1cccc(Cn2c(COc3ccc(Cl)cc3)nc3ccccc32)c1,-10,29%[46.1 µM],-16%[46.1 µM],-6%,-4%,-4%
CCn1cc(C(=O)NCc2ccncc2)c(=O)c2cc(F)c(N3CCN(C(=O)c4ccco4)CC3)cc21,-18,2%,7%[46.1 µM],-9%[7.34 µM],?,-12%[7.34 µM]
Cc1nn(C2CCS(=O)(=O)C2)c(Cl)c1/C=C/C(=O)OCC(=O)c1cc(C)n(-c2ccc(F)cc2)c1C (stereo not given),-86*,?,?,-29%,?,?
